Laboratory results from PubChem BioAssay (EPA / NIEHS).
Records with an inconclusive call do not appear. Activity calls are given as the source filed them. How the source made its calls: active means hit-call score of the fitted dose curve at least 0.9, where 1 is the maximum; inconclusive means response in the unintended direction; inactive means score below 0.9.

These molecules were tested against human Norepinephrine Transporter (NET), SLC6A2 (gene 6530) (UniProt P23975) (assay: NVS_TR_hNET: NovaScreen (NVS) Transporter Assay for human Norepinephrine Transporter (NET) (AID 2283377);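 further: cell-free membrane protein extracted from CHO cells expressing human NET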).
Sequence of human Norepinephrine Transporter (NET), SLC6A2 (gene 6530) (P23975 whole entry, looked up): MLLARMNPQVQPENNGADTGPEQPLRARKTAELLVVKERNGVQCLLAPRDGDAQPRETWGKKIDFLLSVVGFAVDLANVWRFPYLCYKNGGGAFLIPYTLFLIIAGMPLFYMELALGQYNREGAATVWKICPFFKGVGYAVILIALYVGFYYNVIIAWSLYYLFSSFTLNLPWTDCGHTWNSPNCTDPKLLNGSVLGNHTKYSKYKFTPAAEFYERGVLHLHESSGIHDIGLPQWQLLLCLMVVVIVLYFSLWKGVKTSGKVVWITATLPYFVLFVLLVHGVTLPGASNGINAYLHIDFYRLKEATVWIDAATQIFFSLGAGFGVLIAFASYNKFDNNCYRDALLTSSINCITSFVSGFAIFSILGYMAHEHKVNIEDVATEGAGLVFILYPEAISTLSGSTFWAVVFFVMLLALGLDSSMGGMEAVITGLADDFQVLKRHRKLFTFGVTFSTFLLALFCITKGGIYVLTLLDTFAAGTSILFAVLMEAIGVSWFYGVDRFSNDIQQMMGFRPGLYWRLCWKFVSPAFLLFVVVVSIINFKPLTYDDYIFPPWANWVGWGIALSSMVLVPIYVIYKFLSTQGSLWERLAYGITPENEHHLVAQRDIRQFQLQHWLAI
Procedure: NVS_TR_hNET is a biochemical, single-readout assay that uses extracted gene-proteins from CHO in a cell-free assay. Measurements were taken 1 hour after chemical dosing in a 96-well plate.NVS_TR_hNET is one of one assay component(s) measured or calculated from the NVS_TR_hNET assay. It is designed to make measurements of radioligand binding, a form of binding reporter, as detected with scintillation counting signals by Filter-based radiodetection technology.Data from the assay component NVS_TR_hNET was analyzed into 1 assay endpoint. This assay endpoint, NVS_TR_hNET, was analyzed in the positive analysis fitting direction relative to DMSO as the negative control and baseline of activity. Using a type of binding reporter, loss-of-signal activity can be used to understand changes in the binding as they relate to the gene SLC6A2. Furthermore, this assay endpoint can be referred to as a primary readout, because the performed assay has only produced 1 assay endpoint. To generalize the intended target to other relatable targets, this assay endpoint is annotated to the transporter intended target family, where the subfamily is neurotransmitter transporter.
Binding assays used specific radioligands (tritiated, iodinated) with non-radioactive competitive displacement ligands in agonist or antagonist protocols (as indicated) and various reference compounds and inhibitors to titrate specific binding to receptors and transporters. Most enzyme assays (CYPs, kinases, phosphatases, proteases, HDACs) used recombinant protein and specific substrates (fluorescence mostly, some colorimetric and radioactive) and inhibitors, followed by a biochemical separation of substrate and product. All assays for the biochemical HTS were initially run in duplicate at a single concentration (10 uM for CYP450 assays and 25 uM for all others). […] Each assay was run with positive and negative controls, and concurrent controls on every plate. The follow-up (secondary) screen tested active chemical-pairs in concentration series, as well as a few additional assays not tested in the primary screen, some selected negative inactives, and several cases re-run in the concentration series for confirmatory purposes.
For `CCC(=C(c1ccc(O)cc1)c1ccc(OCCN(C)C)cc1)c1ccccc1`, the AC50 was 4.24 µM (active). For `Cc1oc(-c2ccccc2)nc1CCOc1ccc(C[C@H](Nc2ccccc2C(=O)c2ccccc2)C(=O)O)cc1`, the AC50 was 7.12 µM (active). In the case of `CCCOC(=O)c1ccc(O)cc1`, the AC50 is reported as 9.32 µM (active). In the case of `Nc1cccc2c(N)cccc12`, the AC50 is reported as 14.3 µM (active). `CCCCCCCCCCCCc1ccccc1S(=O)(=O)O` was tested, and the AC50 was 9.86 µM (active). `NC(=O)N1C(=O)C(C(=O)c2cc(Cl)cs2)c2cc(F)c(Cl)cc21` (stereo unspecified) was tested, and the AC50 was 25 µM (active). For `CCCCCCCCCCCCCC[N+](C)(C)C`, the AC50 was 3.12 µM (active). `CCCOc1sc(C(=O)N2CCC(c3cc(CN)ccc3F)CC2)c(C)c1Br` was tested, and the AC50 was 4.18 µM (active). In the case of `CCN(CC)CCNc1ccc(CNC=O)c2sc3ccc(OC)cc3c(=O)c12`, the AC50 is reported as 5.84 µM (active). With `Oc1cc2ccccc2c2ccccc12` the AC50 was 1.89 µM (active). In the case of `c1ccc2cc3c(ccc4ccccc43)cc2c1`, the AC50 is reported as 14.7 µM (active). In the case of `NC(=O)N(O)[C@@H]1C=C[C@H](Oc2cccc(Oc3ccc(F)cc3)c2)C1`, the AC50 is reported as 15 µM (active). For `CC(=O)NC1(c2cccc(F)c2)CCN(CC[C@@]2(c3ccc(Cl)c(Cl)c3)CN(c3ccccc3)C(=O)CO2)CC1`, the AC50 was 10.1 µM (active). In the case of `CC#C[C@]1(O)CC[C@H]2[C@@H]3CCC4=CC(=O)CCC4=C3[C@@H](c3ccc(N(C)C)cc3)C[C@@]21C`, the outcome is reported as “inactive”. In the case of `O=C(O)Cc1cc(I)c(Oc2cc(I)c(O)c(I)c2)c(I)c1`, the AC50 is reported as 10.1 µM (active). In the case of `O=[N+]([O-])c1ccc(O)cc1`, the outcome is reported as “inactive”.
